Source: PubChem (National Center for Advancing Translational Sciences (NCATS))
RORg inh = blocks mouse ROR gamma transcriptional activity. Drosophila S2 Gal4-RORgamma UAS-luciferase reporter, 20 h. Potency, µM (doses to about 53.6 µM), most hits filed as inhibitors. 310,000 tested, 5.4% active; also: nearly all actives have a fitted effect of over 60% in size
Target sequence (P51450 whole entry, looked up, the tested form may be a part): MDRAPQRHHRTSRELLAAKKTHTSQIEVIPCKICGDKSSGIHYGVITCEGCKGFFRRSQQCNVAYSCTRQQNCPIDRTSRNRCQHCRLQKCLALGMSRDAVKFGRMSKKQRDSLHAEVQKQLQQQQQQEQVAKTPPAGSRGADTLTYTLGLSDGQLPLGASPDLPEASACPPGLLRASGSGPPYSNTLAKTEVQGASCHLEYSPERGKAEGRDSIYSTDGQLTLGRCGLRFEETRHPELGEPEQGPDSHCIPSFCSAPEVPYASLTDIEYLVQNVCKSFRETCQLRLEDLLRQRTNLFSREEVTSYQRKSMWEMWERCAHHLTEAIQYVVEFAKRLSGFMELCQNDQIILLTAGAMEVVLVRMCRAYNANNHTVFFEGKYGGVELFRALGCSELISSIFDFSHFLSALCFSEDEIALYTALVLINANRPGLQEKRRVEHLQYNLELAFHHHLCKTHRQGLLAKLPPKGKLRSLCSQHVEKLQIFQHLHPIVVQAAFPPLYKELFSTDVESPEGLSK
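Drosophila Schneider cells stably carrying a metallothionein-driven Gal4 DBD–ROR gamma fusion and a UAS-Photinus luciferase reporter were exposed to compound for 1 hr, then induced with copper sulfate (700 uM final) for 20 hr at ambient temperature before luminescence reading.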
SW480 rerep = DNA re-replication induction in SW480 cells. 340,000 tested, 1.8% active. Potency, µM (series often up to 46.1 µM), most hits filed as activators. AID 624297. SW480 DNA re-replication, Hoechst DNA content imaging, 48 h; also: nearly all actives have a fitted effect of over 55% in size
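DNA re-replication was detected as more nuclei of elevated Hoechst intensity after 48 hr exposure to compound (23 nL pinned per well of 250 cells).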
IL1B secr inh = blocks inflammasome-driven IL-1 beta release | THP-1 LPS/ATP IL-1B secretion, AlphaLISA, 16 h; active compounds read low | activity change, % at 57.5 µM | 360,000 tested, 4.7% active; in the data active = activity change below about -50%; inconclusive = mostly about -30% to -49%
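Secreted IL-1B measured by AlphaLISA bead assay after 16 h compound exposure of THP-1 cells; compounds (final up to 57.5 uM) added 1 h before LPS (250 ng/mL) and ATP (1.25 mM) stimulation; lower signal means less secretion.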
Gal4-VP16 FLuc = inhibits Gal4-VP16 luciferase reporter, ROR gamma counter-screen. Drosophila S2 Gal4-VP16 UAS-luciferase, luminescence, 20 h. Potency, µM (highest dose often 53.6 µM), hits mostly inhibitors. 310,000 tested, 3.5% active. AID 2546;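 also: Gal4-VP16 expression switched on by copper sulfate through the metallothionein promoter; nearly all actives have a fitted effect of over 50% in size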
MCF10A rerep = induces DNA re-replication in MCF 10a normal breast cells; MCF 10A DNA re-replication, Hoechst nuclear intensity, 48 h; Potency, µM (series often up to 46.1 µM), actives largely listed as activators; 350,000 tested, 2.9% active; also: nearly all actives have a fitted effect of over 50% in size
A number is an active result; i = inactive; ? = inconclusive; nt = no result given; [ ] = remark or other dose. This is a sample that favours compounds with a hit; in the whole collection about 11% have one here. Unless noted, calls follow the shape of the dose curve; as a rule, active = well fitted curve in the direction sought with a large enough effect; inconclusive = small, poorly fitted or top-dose-only effect, or another doubt; inactive = no such curve, though single readings can be large; an effect the other way counts as inactive or inconclusive.

SMILES	RORg inh	SW480 rerep	IL1B secr inh	Gal4-VP16 FLuc	MCF10A rerep
CCOC(=O)c1c(C)[nH]c(C(=O)CSc2nnc(-c3cccs3)n2Cc2ccccc2)c1C	i	?	i	i	?
CN(Cc1ccc(-n2cccn2)cc1)C(=O)c1cnn2c1NC(c1ccco1)CC2C(F)(F)F (stereo unspecified)	i	i	-54.2	i	?
CCCCOc1ccc(CSc2nnc(C)n2N)cc1[N+](=O)[O-]	i	i	i	i	i
CCOCCCN(C(=O)Cn1nnc(-c2ccc(C)o2)n1)C(C(=O)NC1CCCC1)c1ccc(C)o1 (stereo unspecified)	i	i	-51.9	i	i
O=C(CSc1nnnn1-c1ccccc1)N1CCNC1=O	i	i	i	i	i
N#CC1CC(c2ccccc2)Nc2cc(Cl)ccc2N1 (stereo unspecified)	?	13µM	i	i	?
Cc1csc(NC(=O)C2COc3ccccc3O2)n1 (stereo unspecified)	14µM	i	i	11µM	i
NC(=S)N/N=C/c1cccc(O)c1O	7.1µM	?	i	?	i
CCOC(=O)Cn1c(CN(C)Cc2ccccc2)nc2c1c(=O)n(C)c(=O)n2C	nt	i	i	nt	i
Cc1ccc(-c2noc(CCC(=O)NCCN3CCN(Cc4ccccc4)CC3)n2)cc1	i	i	i	?	i
C#CCOCCOCCOCCNc1nc(N2CCN(C(=O)[C@H]([C@@H](C)CC)n3cc([C@@H](N)CC(C)C)nn3)CC2)nc(N2CCN(C(=O)[C@H](Cc3cc4ccccc4[nH]3)n3cc([C@@H](N)Cc4ccc(O)cc4)nn3)CC2)n1	i	i[9.22 µM]	-57	i	?
O=C(Cn1c(=O)oc2ccccc21)Nc1ccc(F)cc1	i	i	i	i	i
CN(C(=O)C1CCC(=O)N(C2CC2)C1)C1CCCCC1 (stereo unspecified)	i	i	i	i	i
CC1ON=C(c2ccc(F)cc2)NC1=O (stereo unspecified)	nt	nt	i	nt	nt
c1ccc(-c2cn3nc(-c4ccccc4)c(-c4ccccc4)nc3n2)cc1	22µM	9.2µM	-55	i	7.3µM
CCCCNC(=S)N(C)/N=C/c1c(F)c(F)c(F)c(F)c1F	i	i	-104.3	i	?
Cc1ccc2c(c1)c1n[nH]c(=S)nc1n2CCc1ccccc1	4µM	i	i	?	i
Cc1c(NC(=O)COC(=O)c2cc(-c3ccc(-c4ccccc4)cc3)nc3ccccc23)c(=O)n(-c2ccccc2)n1C	i	nt	i	i	20.6µM
CCc1ccc(OCC(=O)NC2CCCCC2)c(Br)c1	2.8µM	?	i	4µM	i
Cc1nnc(C)c2c(C)n(-c3cccc4cccnc34)c(C)c12	i	nt	nt	i	nt
CC(C)(C(=O)N1CCC1(C)C(=O)NC1Cc2ccccc2C1)c1ccccc1 (stereo unspecified)	nt	nt	i	nt	nt
COc1ccc(CNC(=S)Nc2ccccc2-c2ccccc2)cc1	2µM	nt	nt	7.1µM	nt
CC(C)CN1CCC(=O)N([C@H](CO)c2ccccc2)CC1	i	i	i	i	i
c1ccc(-c2csc(Nc3cccnc3)n2)cc1	i	i	?	i	?
NCCS(=O)O	i	nt	nt	i	nt
SMILES	RORg inh	SW480 rerep	IL1B secr inh	Gal4-VP16 FLuc	MCF10A rerep
CCOC(=O)c1c(C)[nH]c(C(=O)N2CCc3cc(OC)c(OC)cc3C2)c1C	nt	i	-61	nt	i
COc1ccc(C(c2c(C)[nH][nH]c2=O)c2c(C)[nH][nH]c2=O)cc1Br	i	i	i	i	i
C=C(C)COc1ccc(-c2[nH]ncc2-c2ccc(Br)cc2)c(O)c1	7.9µM	21µM	-100	10µM	9.2µM
O=C(Nc1ccc2ccccc2n1)c1ccc(Cl)cc1	i	i	i	i	i
COc1ccc(-c2cc3nc(C)cc(N)n3n2)cc1	11µM	i	i	10µM	i
O=[N+]([O-])c1ccc(S(=O)(=O)N2CCN(c3ccnc4cc(Cl)ccc34)CC2)cc1	i	i	i	i	i
Cc1cc(C)c(S(=O)(=O)NCC23C=CC(O2)C2C(=O)N(c4ccccc4)C(=O)C23)c(C)c1 (stereo unspecified)	16µM	?	i	?	?
CC(C)n1nnnc1C1c2ccccc2C(=O)N1CCOc1ccccc1 (stereo unspecified)	nt	nt	i	nt	nt
CC(C)COc1cccc(C(=O)N(CC(=O)Nc2ccccc2C(F)(F)F)Cc2ccco2)c1	nt	i	i	nt	i
COc1cccc(CN2CCN(Cc3[nH]c4ccccc4c3C)CC2CCO)c1 (stereo unspecified)	i	i	-78	i	i
c1ccc(-c2nc(NCC3CCCO3)c3ccccc3n2)nc1 (stereo unspecified)	1.58µM	?	i	7.08µM	?
COc1ccc(CNC(=O)CN(C)Cc2ccc(C(C)(C)C)cc2)cc1	i	i	i	i	?
CC(C)c1ccc(NC(=O)C2Cc3c(-c4cccc(F)c4)ccnc3O2)cc1 (stereo unspecified)	nt	nt	-67.4	nt	nt
CC1=NN(c2ccccc2)C(=O)/C1=C\c1sccc1C	?	i	nt	i	?
COc1ccc(-c2cc(C(F)F)n3ncc(C(=O)N4CCc5ccccc5C4)c3n2)cc1	i	15µM	?	i	?
O=C(/C=C/c1ccco1)c1cccc([N+](=O)[O-])c1	nt	i	?	nt	i
CC(=O)C1=C(C)NC(SCC(=O)c2ccc(F)cc2)=C(C#N)C1CC(C)C (stereo unspecified)	5.6µM	?	i	7.1µM	18µM
COc1ccc(OCCSc2nnc3sc4ccccc4n23)cc1	i	?	-79	i	6.5µM
CN(CC(=O)NC(=O)NCc1ccccc1)CC(=O)Nc1ccc(Cl)c(C(F)(F)F)c1	nt	i	-89.4	nt	?
Cc1cccc(-n2c(SCC(=O)N3CC(=O)Nc4ccccc43)nc3ccccc3c2=O)c1C	?	?	-62.4	i	?
O=C(Nc1ccccc1)NC1CCCCCCC1	nt	i	?	nt	i
C/C(=N\NC(=O)c1ccc(N2CCCC2=O)cc1)c1ccc(O)cc1O	i	9.2µM	i	i	i
COc1ccc(S(=O)(=O)N2CCOCC2)cc1NC(=O)/C=C/c1ccccc1	nt	i	-51.5	nt	i
Cc1c(CN(C)C(=O)C2CCC(=O)N(Cc3ccccc3F)C2)[nH]c2ccccc12 (stereo unspecified)	nt	nt	i	nt	nt
C[C@@H](CC#N)CN1CC[C@H](C(C)(C)C)CCC1=O	i	i	i	i	i
SMILES	RORg inh	SW480 rerep	IL1B secr inh	Gal4-VP16 FLuc	MCF10A rerep
COCCn1c(=O)c(-c2ccccc2)nc2cnc(Oc3ccc(OC)cc3)nc21	?	nt	nt	i	nt
Cc1ccc(CNc2nc(-c3cccs3)nc3ccccc23)cc1	i	i	i	i	?
O=S(=O)(Nc1cc(Sc2cccc3cccnc23)c(O)c2ccccc12)c1ccc(F)cc1	1.26µM	0.731µM	-98.3	2.51µM	10.3µM
COc1ccc(C2C=C3CNS(=O)(=O)C3CC2OC(=O)c2ccc(Cl)cc2)cc1 (stereo unspecified)	i	nt	nt	?	nt
O=C(c1ccco1)N1CCC2(CC1)CCN(c1ccc(-c3ccccc3)cc1)CC2	i	nt	nt	i	nt
Cc1ccc(C2CC(=O)Nc3cc4c(cc32)OCCO4)s1 (stereo unspecified)	i	i	i	i	i
CCOc1cc(C(=O)NC(=S)Nn2cnnc2)cc(OCC)c1OCC	i	i	i	i	i
